The values that follow come from PubChem BioAssay (NCI).

Each structure is given as a SMILES string. Compounds without any hit were thinned out: in the full panel of roughly 83,000, 20% have a hit.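 A percent growth of 40 corresponds to 60% growth inhibition; 0 means no net growth; -100 means all cells died. Active threshold: below 10.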 A number with no mark means an inactive call. Activity calls are given as the source filed them.

Some test systems named below: DU-145 prostate; K-562 leukemia; MDA-MB-231 breast; RXF 393 renal; SF-268 CNS; SF-295 CNS; SF-539 CNS; M14 melanoma; UACC-257 melanoma; MALME-3M melanoma.
What all share (assay): NCI-60 one-dose screen, 48 h (100 = growth as untreated, 0 = no growth, -100 = all killed)
Details in all cases: 10 µM unless noted

For the molecule `Cc1cccc2c1NC(=O)[C@@]21[C@H](C(=O)c2ccccc2)[C@]2(C(=O)Nc3ccccc32)[C@H]2CCCN21`, the growth was 40% [100 µM] with DU-145 prostate; 30.4% [100 µM] with K-562 leukemia; 14.5% [100 µM] with MDA-MB-231 breast; -23.9% [100 µM] (active) in the assay with RXF 393 renal; 34.3% [100 µM] in the assay on SF-268 CNS; 23.7% [100 µM] with SF-295 CNS. For the same molecule, the growth in the assay on SF-539 CNS is 6.13% [100 µM] (active); in the assay with M14 melanoma, 46.1% [100 µM].

For the molecule `COc1cnc2c(c1)C(=O)c1c-2n(CCCN2CCN(CCO)CC2)c(=O)c2cc([N+](=O)[O-])ccc12`, the growth in the assay on DU-145 prostate is 43.3%; with K-562 leukemia, -26.6% (active); with MDA-MB-231 breast it was -35.8% (active); with RXF 393 renal, 74.3%; in the assay on SF-268 CNS it was 31%; with SF-295 CNS it was 29.2%. In addition, the growth was 57.5% in the assay with SF-539 CNS and 18.2% in the assay on M14 melanoma.

For `Fc1cccc(-c2[nH]nc3nc(Nc4cccnc4)sc23)c1`, the growth with DU-145 prostate is 29.4%; in the assay on K-562 leukemia it was 21%; with MDA-MB-231 breast, 78.2%; with RXF 393 renal, 44.5%; in the assay on SF-268 CNS it was 60.6%; in the assay with SF-295 CNS, 27.4%. The growth with SF-539 CNS is 24%; in the assay on UACC-257 melanoma, 72.4%; in the assay with M14 melanoma it was 45.5%.

`O=C(/C=C/c1cccc(O)c1)c1ccccc1O`: the growth in the assay on DU-145 prostate was 83.2%; in the assay with K-562 leukemia, 80%; with MDA-MB-231 breast it was 80.3%; in the assay on RXF 393 renal it was 89.9%; in the assay with SF-268 CNS it was 94.2%; with SF-295 CNS it was 98.6%. Also, the figures for the growth in the assay with SF-539 CNS, in the assay with UACC-257 melanoma and in the assay on M14 melanoma were 102%, 86.8% and 96.4%, respectively.

Regarding `O=[N+]([O-])c1cccc(/C=N\Nc2ccccc2)c1`, the growth with DU-145 prostate was 80.2%; in the assay with K-562 leukemia, 16.6%; with MDA-MB-231 breast, 55.7%; with RXF 393 renal it was 101%; in the assay on SF-268 CNS it was 62.5%; in the assay on SF-295 CNS, 49.2%. In addition, the figures for the growth with SF-539 CNS, in the assay on UACC-257 melanoma and in the assay on M14 melanoma were 96.7%, 95.3% and 33.7%, respectively.

Regarding `COc1ccc2c(c1)c(-c1nc(-c3c[nH]c4ncccc34)cs1)cn2C`, the growth with DU-145 prostate is 72.5%; in the assay with K-562 leukemia it was 41%; with MDA-MB-231 breast, 55.3%; with RXF 393 renal it was 57.2%; with SF-268 CNS, 97%; with SF-295 CNS, 86%. Further, the values for the growth with SF-539 CNS, with UACC-257 melanoma and with M14 melanoma were 66.2%, 85.1% and 63.7%, respectively.

As for `COC(=O)[C@]12CC[C@@H](C)[C@H](C)[C@@H]1C1=CC(=O)[C@@H]3[C@@]4(C)C[C@@H](OC(C)=O)[C@H](OC(C)=O)[C@@](C)(COC(C)=O)[C@@H]4C(=O)C[C@@]3(C)[C@]1(C)CC2`, the growth in the assay on DU-145 prostate was 73%; with MALME-3M melanoma, 44.6%; in the assay with MDA-MB-231 breast it was 41.6%; in the assay on RXF 393 renal, 64.5%; in the assay on SF-268 CNS it was 73.8%; in the assay on SF-295 CNS, 51.6%. The growth in the assay with SF-539 CNS was 72.3%; with M14 melanoma, 29.5%.

Consider `O=C(N/N=C\c1ccccc1O)C1CC1`, for which the growth was 108% in the assay on DU-145 prostate; 113% in the assay on K-562 leukemia; 103% in the assay with MDA-MB-231 breast; 112% with RXF 393 renal; 98.7% in the assay with SF-268 CNS; 110% in the assay on SF-295 CNS. Also, the growth in the assay on SF-539 CNS was 110%; in the assay with UACC-257 melanoma, 94.7%; with M14 melanoma, 109%.

As for `O=C(NC(Cc1cn(Cc2ccccc2)cn1)C(=O)O)OCC1c2ccccc2-c2ccccc21` (stereo not given), the growth was 113% with DU-145 prostate; 88.8% with K-562 leukemia; 133% in the assay on MDA-MB-231 breast; 117% in the assay on RXF 393 renal; 107% with SF-268 CNS; 94.6% in the assay on SF-539 CNS. The growth in the assay on UACC-257 melanoma was 99.1%; with M14 melanoma, 99.8%.

For the molecule `N#CCCCCCn1c2ccccc2c2c3[nH]c(=O)[nH]c(=O)c3c3c4ccccc4n(CCCCCC#N)c3c21`, the growth was 54.7% with DU-145 prostate; 33.7% in the assay on MALME-3M melanoma; -7.94% (active) in the assay with MDA-MB-231 breast; 41.4% in the assay on RXF 393 renal; 19.6% with SF-268 CNS; 43.7% in the assay on SF-295 CNS. The figures for the growth in the assay with SF-539 CNS and with M14 melanoma were -0.187% (active) and 66.8%, respectively.

Regarding `Cc1cc(C=O)c(C)c2c1[nH]c1ccccc12`, the growth in the assay with DU-145 prostate is 107%; in the assay with K-562 leukemia, 97.8%; with MDA-MB-231 breast, 90.5%; with RXF 393 renal, 117%; with SF-268 CNS it was 96.8%; in the assay on SF-539 CNS it was 95.9%. Moreover, the growth with UACC-257 melanoma is 78.6%; in the assay with M14 melanoma, 105%.

Take `C/C(=N\Nc1ccc2ccccc2n1)c1ccccn1`: the growth in the assay with DU-145 prostate was 13.1%; in the assay with K-562 leukemia it was 2.37% (active); in the assay on MDA-MB-231 breast it was -5.17% (active); in the assay on RXF 393 renal, 9.99% (active); in the assay on SF-268 CNS, -3.84% (active); with SF-539 CNS, -44.2% (active). The growth in the assay on UACC-257 melanoma was -22.6% (active); with M14 melanoma it was -24.6% (active).

For `Cc1cc(C)nc(NC(N)=NCCc2ccccc2)n1`, the growth with DU-145 prostate was 42.6%; in the assay with MDA-MB-231 breast, 51.6%; with RXF 393 renal it was 51.4%; with SF-268 CNS it was 39.5%; in the assay on SF-539 CNS it was 36.7%; in the assay with UACC-257 melanoma, 30.2%. In addition, in the assay on M14 melanoma, the growth was 31.8%.

As for `Cn1cc(-c2nc(-c3c[nH]c4ncccc34)cs2)c2cc(Br)ccc21`, the growth in the assay with DU-145 prostate is 73.2%; in the assay with K-562 leukemia it was 59.5%; in the assay with MDA-MB-231 breast it was 84.6%; with RXF 393 renal, 75.7%; in the assay with SF-268 CNS, 99.1%; in the assay on SF-295 CNS, 84.6%. Moreover, the figures for the growth with SF-539 CNS, in the assay on UACC-257 melanoma and in the assay with M14 melanoma were 108%, 120% and 75.5%, respectively.

As for `Cn1cc(-c2csc(-c3cn(C(=O)OC(C)(C)C)c4ccc(Br)cc34)n2)c2cccnc21`, the growth in the assay with DU-145 prostate was 108%; with K-562 leukemia, 97.6%; in the assay on MDA-MB-231 breast, 75.3%; with RXF 393 renal, 88.5%; with SF-268 CNS, 94.7%; with SF-295 CNS, 79.8%. Also, the growth in the assay on SF-539 CNS is 106%; with UACC-257 melanoma, 114%; in the assay with M14 melanoma, 104%.

Regarding `O=C(NO)c1ccc(Cn2c(=O)n(-c3ccccc3)c(=O)c3ccccc32)cc1`, the growth in the assay on DU-145 prostate is 21.9%; with K-562 leukemia, 3.42% (active); with MDA-MB-231 breast it was 55.1%; with RXF 393 renal, -13.1% (active); in the assay with SF-268 CNS, 43.9%; with SF-295 CNS it was 13.6%. Besides, the values for the growth with SF-539 CNS and in the assay with M14 melanoma were -8.95% (active) and 2.72% (active), respectively.

Regarding `O=C(NC1=CC(=O)c2ccccc2C1=O)c1ccccc1`, the growth in the assay with DU-145 prostate was 63.4%; in the assay on K-562 leukemia it was -0.828% (active); with MDA-MB-231 breast it was 16.9%; in the assay on RXF 393 renal, 35.3%; in the assay on SF-268 CNS, 39.3%; in the assay on SF-295 CNS, 4.13% (active). Also, the growth in the assay on SF-539 CNS is 10.5%; in the assay with UACC-257 melanoma it was -4.63% (active); in the assay with M14 melanoma, 33.9%.

With `COC(=O)C(N)CSC(c1ccccc1)(c1ccccc1)c1ccccc1` (stereo not given), the growth with DU-145 prostate was -24.3% (active); in the assay on MALME-3M melanoma, 31.8%; in the assay on MDA-MB-231 breast, 3.44% (active); in the assay on RXF 393 renal it was 1.07% (active); with SF-268 CNS, 28.4%; in the assay on SF-539 CNS it was -11.7% (active). Moreover, the growth with M14 melanoma was -6.93% (active).
